Measured values published in PubChem BioAssay (NCATS).
Results filed as inconclusive are left out. Active and inactive are the calls of the source. The call rests on the fitted dose curve; in most records, active means well fitted inhibition curve with a large enough effect; inconclusive means small, poorly fitted or top-dose-only effect; inactive means no such curve, though single readings can be large or run the other way.

Tested on: Zika virus NS2B-NS3 protease (unlinked complex)
Assay: Primary screen GU Rhodamine qHTS for Zika virus inhibitors: Unlinked NS2B-NS3 protease assay (AID 1347159); further: nearly all actives have a fitted effect of over 60% in size
Details: Recombinant ZIKV NS2B-NS3 protease, Rhodamine110 substrate fluorescence; series mostly up to 107 µM; activity change, negative = inhibition: at the top concentration
Summary of the method: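 Percent inhibition came from the 15-min rise in Rhodamine110 fluorescence (1.5 microM substrate, ~15% conversion), normalized to no-inhibitor and no-enzyme wells and Hill-fitted. Unlinked protease, 25 nM, pH 8.0 Tris buffer; compounds up to 114 microM, 15-min preincubation.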
On the % scale 0 is the no-effect control and ±100 the full control effect; potency means the concentration at half of the fitted maximal effect.

Row | SMILES | activity change, negative = inhibition | Potency
1 | C=C1CC2OC(=O)C(COC)C2C(OC(=O)/C(C)=C\C)CC2(C)OC1=CC2=O (stereo not drawn) | -15.5% (inactive) | 
2 | CC(=O)OC1CC(C)(C(=O)O)CC2C3=CC(=O)C4C5(C)CCC(OC6OC(C(=O)O)C(O)C(O)C6OC6OC(C(=O)O)C(O)C(O)C6O)C(C)(C)C5CCC4(C)C3(C)CCC12C (stereo not drawn) | -1.06% [at 32.5 µM] (inactive) | 
3 | O=c1cc(N2CCOCC2)nc2c3ccccc3ccn12 | -7.65% (inactive) | 
4 | O=C(O)C1=CO[C@@H](O[C@@H]2O[C@H](CO)[C@@H](O)[C@H](O)[C@H]2O)[C@@H]2C(CO)=CC[C@H]12 | 143% (inactive) | 
5 | CC(O)C(C)n1ncn(-c2ccc(N3CCN(c4ccc(OCC5COC(Cn6cncn6)(c6ccc(Cl)cc6Cl)O5)cc4)CC3)cc2)c1=O (stereo not drawn) | 0% (inactive) | 
6 | C=C1C(=O)O[C@@H]2C[C@@]3(C)CCCC(=C)[C@]3(O)C[C@H]12 | 16.4% (inactive) | 
7 | COc1cc(O)cc(OC2OC(CO)C(O)C(O)C2O)c1 (stereo not drawn) | -9.29% (inactive) | 
8 | O=c1[nH]c2ccccc2n1CCN1CCN(c2cccc(C(F)(F)F)c2)CC1 | -21.3% (inactive) | 
9 | Cc1cc(C(=O)Cn2cc(C#N)ccc2=O)c(C)n1Cc1ccccc1 | -8.43% (inactive) | 
10 | Nc1nc2c(cnn2CCCc2ccc(O)cc2)c2nc(-c3ccco3)nn12 | -1.19% (inactive) | 
11 | C=C1[C@H]2CC[C@H](C(=O)O)[C@@]23CC[C@H](C3)C1(C)C | -0.108% (inactive) | 
12 | COc1ccc(CNc2nc(N(CCO)CCO)nc3c2ncn3C(C)C)cc1 | 25.7% (inactive) | 
13 | N#CC(CCCN1CCC(O)(c2ccc(Cl)cc2)CC1)(c1ccccc1)c1ccccc1 | 238% (inactive) | 
14 | CCCCNc1ncc(-c2ccc(CN3CCOCC3)cn2)c(NC2CCC(O)CC2)n1 (stereo not drawn) | 21.3% [at 57.1 µM] (inactive) | 
15 | O=C(Nc1cccnn1)N1CCN(c2nccc(-c3ccc(F)c(F)c3)n2)CC1 | -1.26% [at 229 µM] (inactive) | 
16 | c1ccc(-c2ccc(CNc3nc(-c4ccccn4)nnc3-c3ccccc3)cc2)cc1 | 7.65% (inactive) | 
17 | CCOc1cccc(NC(=O)c2ccc(N3CCCC3)c(C(F)(F)F)c2)c1 | 0% (inactive) | 
18 | CC[C@H](C)/C=C(C)/C=C/C1=CC2=C(Cl)C(=O)[C@](C)(O)[C@H](OC(C)=O)[C@H]2CO1 |  | 10 µM (active)
19 | CC1(C)C2CCC(CO[C@@H]3O[C@H](CO[C@@H]4OC[C@](O)(CO)[C@H]4O)[C@@H](O)[C@H](O)[C@H]3O)C1C2 (stereo partly drawn) | 26.4% [at 57.1 µM] (inactive) | 
20 | CCOc1cn(-c2ccc(F)cc2C)nc1C(=O)Nc1ccc(Oc2ccnc3cc(OC)c(OC)cc23)c(F)c1 | 96.2% (inactive) | 

Row | SMILES | activity change, negative = inhibition | Potency
21 | CCCc1cc2c(N3CCN(C4=NCC(C)(C)S4)CC3)ncnc2s1 | -28.5% (inactive) | 
22 | C=C[C@H](/C=C\c1ccc(O)cc1)c1ccc(O)cc1 | 3.85% (inactive) | 
23 | CCN(c1cc(-c2ccc(CN3CCOCC3)cc2)cc(C(=O)NCc2c(C)cc(C)[nH]c2=O)c1C)C1CCOCC1 | -6.1% (inactive) | 
24 | C=C1C(=O)OC2CC(C)=C(C(C)CCCOC(C)=O)C(OC(=O)CC(C)CC)C12 (stereo not drawn) | 55.6% [at 57.1 µM] (inactive) | 
25 | COc1ccccc1N1CCN(CC(C(=O)NC(C)(C)C)c2ccccc2)CC1 (stereo not drawn) | 55.5% (inactive) | 
26 | O=C(NCCCN1CCOCC1)c1cnn2c(-c3ccccc3)cc(-c3ccccc3)nc12 | 30.7% (inactive) | 
27 | O=C1Nc2nc(-c3c(O)cccc3OCC3CC3)cc([C@@H]3CCCNC3)c2CO1 | 38.3% (inactive) | 
28 | COCCNCc1ccc(-c2cc3nccc(Oc4ccc(NC(=O)C5(C(=O)Nc6ccc(F)cc6)CC5)cc4F)c3s2)nc1 | 179% (inactive) | 
29 | CCn1nc(C2CCN(C(=O)CCO)CC2)nc1-c1cnc(N)c(-c2nnc(C(C)(C)C)o2)n1 | 44.7% (inactive) | 
30 | C[C@H](Oc1cc(-n2cnc3ccc(CN4CCN(C)CC4)cc32)sc1C(N)=O)c1ccccc1C(F)(F)F | 60% (inactive) | 
31 | CCc1cc2c(cc1CC)CC(NCC(O)c1ccc(O)c3[nH]c(=O)ccc13)C2 (stereo not drawn) | 59% (inactive) | 
32 | Nc1c(S(=O)(=O)c2ccccc2)c2nc3ccccc3nc2n1-c1ccc(F)cc1 | -7.86% (inactive) | 
33 | COc1ccc(CCc2nc3cc(-c4c(C)noc4C)ccc3n2CC(C)N2CCOCC2)cc1Cl (stereo not drawn) | 0.0367% (inactive) | 
34 | O=C(Nc1ccc(C(F)(F)F)cn1)N1CCN(c2ncccc2C(F)(F)F)CC1 | 12.9% (inactive) | 
35 | C=C1CC2[C@@]3(C)C=CC(=O)C(C)(C)C3=C(O)C(=O)[C@@]2(C)C2(C(=O)OC)C(=O)C(C)OC(=O)[C@@]12C (stereo partly drawn) | 13.3% [at 57.1 µM] (inactive) | 
36 | O=c1cc(N2CCN(c3cccc(C(F)(F)F)c3)CC2)[nH]c(=O)n1C1CCCCC1 | 15% (inactive) | 
37 | C=C1C(=O)O[C@@H]2C3C(=C(C)[C@@H](O)[C@@H](OC(=O)/C(=C/C)COC(C)=O)[C@@H]12)C(=O)[C@H]1O[C@@]31C (stereo partly drawn) | -11.7% [at 57.1 µM] (inactive) | 
38 | CCNC(=O)c1noc(-c2cc(Cl)c(O)cc2O)c1-c1ccc(OC)cc1 | -15.7% (inactive) | 
39 | C=C1C(=O)O[C@@H]2[C@H]1CC[C@H](C)C(CCC(=O)O)C2(C)O (stereo partly drawn) | 3.37% (inactive) | 

Tested on: Zika virus NS2B-NS3 protease (linked construct)
Assay: Primary screen NINDS Rhodamine qHTS for Zika virus inhibitors (AID 1347160); further: nearly all actives have a fitted effect of over 55% in size
Details: purified NS2B-NS3 protease, Rhodamine110 substrate fluorescence; series mostly up to 57.1 µM; activity change, negative = inhibition: at the top concentration
Summary of the method: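 Rhodamine110-peptide cleavage (1.5 µM substrate) by 25 nM linked NS2B-NS3 enzyme at pH 8.0 (Tris, Tween 20), after 15 min RT preincubation with compounds; 15-min fluorescence change normalized to controls and Hill-fitted.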

Row | SMILES | activity change, negative = inhibition | outcome | Potency
40 | C=C1CC2OC(=O)C(COC)C2C(OC(=O)/C(C)=C\C)CC2(C)OC1=CC2=O (stereo not drawn) | 8.77% [at 33.1 µM] (inactive) |  | 
41 | CC(=O)OC1CC(C)(C(=O)O)CC2C3=CC(=O)C4C5(C)CCC(OC6OC(C(=O)O)C(O)C(O)C6OC6OC(C(=O)O)C(O)C(O)C6O)C(C)(C)C5CCC4(C)C3(C)CCC12C (stereo not drawn) |  | inactive [at 15.1 µM] | 
42 | O=c1cc(N2CCOCC2)nc2c3ccccc3ccn12 | -1.84% (inactive) |  | 
43 | O=C(O)C1=CO[C@@H](O[C@@H]2O[C@H](CO)[C@@H](O)[C@H](O)[C@H]2O)[C@@H]2C(CO)=CC[C@H]12 | 19.7% [at 33.1 µM] (inactive) |  | 
44 | CC(O)C(C)n1ncn(-c2ccc(N3CCN(c4ccc(OCC5COC(Cn6cncn6)(c6ccc(Cl)cc6Cl)O5)cc4)CC3)cc2)c1=O (stereo not drawn) | 23.1% (inactive) |  | 
45 | C=C1C(=O)O[C@@H]2C[C@@]3(C)CCCC(=C)[C@]3(O)C[C@H]12 | 14% (inactive) |  | 
46 | COc1cc(O)cc(OC2OC(CO)C(O)C(O)C2O)c1 (stereo not drawn) | -23.2% (inactive) |  | 
47 | O=c1[nH]c2ccccc2n1CCN1CCN(c2cccc(C(F)(F)F)c2)CC1 | 10.7% (inactive) |  | 
48 | Cc1cc(C(=O)Cn2cc(C#N)ccc2=O)c(C)n1Cc1ccccc1 | 9.8% (inactive) |  | 
49 | Nc1nc2c(cnn2CCCc2ccc(O)cc2)c2nc(-c3ccco3)nn12 | 46.9% (inactive) |  | 
50 | C=C1[C@H]2CC[C@H](C(=O)O)[C@@]23CC[C@H](C3)C1(C)C | -4.33% (inactive) |  | 
51 | COc1ccc(CNc2nc(N(CCO)CCO)nc3c2ncn3C(C)C)cc1 | 15.3% (inactive) |  | 
52 | N#CC(CCCN1CCC(O)(c2ccc(Cl)cc2)CC1)(c1ccccc1)c1ccccc1 | 568% (inactive) |  | 
53 | CCCCNc1ncc(-c2ccc(CN3CCOCC3)cn2)c(NC2CCC(O)CC2)n1 (stereo not drawn) |  | inactive [at 33.1 µM] | 
54 | O=C(Nc1cccnn1)N1CCN(c2nccc(-c3ccc(F)c(F)c3)n2)CC1 |  | inactive [at 112 µM] | 
55 | c1ccc(-c2ccc(CNc3nc(-c4ccccn4)nnc3-c3ccccc3)cc2)cc1 | -15.2% (inactive) |  | 
56 | CCOc1cccc(NC(=O)c2ccc(N3CCCC3)c(C(F)(F)F)c2)c1 |  | inactive | 
57 | CC[C@H](C)/C=C(C)/C=C/C1=CC2=C(Cl)C(=O)[C@](C)(O)[C@H](OC(C)=O)[C@H]2CO1 |  |  | 11.2 µM (active)
58 | CC1(C)C2CCC(CO[C@@H]3O[C@H](CO[C@@H]4OC[C@](O)(CO)[C@H]4O)[C@@H](O)[C@H](O)[C@H]3O)C1C2 (stereo partly drawn) | 0.152% [at 33.1 µM] (inactive) |  | 
59 | CCOc1cn(-c2ccc(F)cc2C)nc1C(=O)Nc1ccc(Oc2ccnc3cc(OC)c(OC)cc23)c(F)c1 | 44.2% (inactive) |  | 

Row | SMILES | activity change, negative = inhibition | outcome | Potency
60 | CCCc1cc2c(N3CCN(C4=NCC(C)(C)S4)CC3)ncnc2s1 | 14% (inactive) |  | 
61 | C=C[C@H](/C=C\c1ccc(O)cc1)c1ccc(O)cc1 | 5% (inactive) |  | 
62 | CCN(c1cc(-c2ccc(CN3CCOCC3)cc2)cc(C(=O)NCc2c(C)cc(C)[nH]c2=O)c1C)C1CCOCC1 | -15.9% (inactive) |  | 
63 | C=C1C(=O)OC2CC(C)=C(C(C)CCCOC(C)=O)C(OC(=O)CC(C)CC)C12 (stereo not drawn) | -13.9% [at 33.1 µM] (inactive) |  | 
64 | COc1ccccc1N1CCN(CC(C(=O)NC(C)(C)C)c2ccccc2)CC1 (stereo not drawn) | 75.8% (inactive) |  | 
65 | O=C(NCCCN1CCOCC1)c1cnn2c(-c3ccccc3)cc(-c3ccccc3)nc12 |  | inactive | 
66 | O=C1Nc2nc(-c3c(O)cccc3OCC3CC3)cc([C@@H]3CCCNC3)c2CO1 | 69.4% (inactive) |  | 
67 | COCCNCc1ccc(-c2cc3nccc(Oc4ccc(NC(=O)C5(C(=O)Nc6ccc(F)cc6)CC5)cc4F)c3s2)nc1 | 453% (inactive) |  | 
68 | CCn1nc(C2CCN(C(=O)CCO)CC2)nc1-c1cnc(N)c(-c2nnc(C(C)(C)C)o2)n1 | 20.1% (inactive) |  | 
69 | C[C@H](Oc1cc(-n2cnc3ccc(CN4CCN(C)CC4)cc32)sc1C(N)=O)c1ccccc1C(F)(F)F | 76% (inactive) |  | 
70 | CCc1cc2c(cc1CC)CC(NCC(O)c1ccc(O)c3[nH]c(=O)ccc13)C2 (stereo not drawn) | 100% (inactive) |  | 
71 | Nc1c(S(=O)(=O)c2ccccc2)c2nc3ccccc3nc2n1-c1ccc(F)cc1 | -4.6% (inactive) |  | 
72 | COc1ccc(CCc2nc3cc(-c4c(C)noc4C)ccc3n2CC(C)N2CCOCC2)cc1Cl (stereo not drawn) | 14.4% (inactive) |  | 
73 | O=C(Nc1ccc(C(F)(F)F)cn1)N1CCN(c2ncccc2C(F)(F)F)CC1 | 18.2% (inactive) |  | 
74 | C=C1CC2[C@@]3(C)C=CC(=O)C(C)(C)C3=C(O)C(=O)[C@@]2(C)C2(C(=O)OC)C(=O)C(C)OC(=O)[C@@]12C (stereo partly drawn) | 25.1% [at 33.1 µM] (inactive) |  | 
75 | O=c1cc(N2CCN(c3cccc(C(F)(F)F)c3)CC2)[nH]c(=O)n1C1CCCCC1 | -21.7% (inactive) |  | 
76 | C=C1C(=O)O[C@@H]2C3C(=C(C)[C@@H](O)[C@@H](OC(=O)/C(=C/C)COC(C)=O)[C@@H]12)C(=O)[C@H]1O[C@@]31C (stereo partly drawn) |  | inactive [at 33.1 µM] | 
77 | CCNC(=O)c1noc(-c2cc(Cl)c(O)cc2O)c1-c1ccc(OC)cc1 | -0.367% (inactive) |  | 
78 | C=C1C(=O)O[C@@H]2[C@H]1CC[C@H](C)C(CCC(=O)O)C2(C)O (stereo partly drawn) | 4.38% (inactive) |  | 
